Source: PubChem (National Center for Advancing Translational Sciences (NCATS))
BRCA1 expr up – activators of BRCA1 expression. AID 624202. 380,000 tested, 1.1% active. MCF7-BRCA1-FFLuc reporter, luminescence, 48 h; response scale: scaled: vehicle 0%, 10 µM genistein 100%. Potency, µM (doses to about 46.1 µM), most hits filed as activators; note: nearly all actives have a fitted effect of over 80% in size
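Luminescence from a BRCA1-driven firefly luciferase in MCF7 cells was the read-out, taken 15 min after substrate addition following 48 h compound exposure at 37 °C. Data were normalized to a 10 microM genistein control and DMSO vehicle.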
PKM2 activator – activators of human pyruvate kinase M2; Potency, µM (highest dose often 57.5 µM), usual class: activators; P14618; 260,000 tested, 0.34% active; AID 1631; purified PKM2, Kinase-Glo ATP luminescence, activation; response scale: 0% is enzyme alone, no compound; note: nearly all actives have a fitted effect of over 55% in size
Target sequence (P14618 whole entry, looked up): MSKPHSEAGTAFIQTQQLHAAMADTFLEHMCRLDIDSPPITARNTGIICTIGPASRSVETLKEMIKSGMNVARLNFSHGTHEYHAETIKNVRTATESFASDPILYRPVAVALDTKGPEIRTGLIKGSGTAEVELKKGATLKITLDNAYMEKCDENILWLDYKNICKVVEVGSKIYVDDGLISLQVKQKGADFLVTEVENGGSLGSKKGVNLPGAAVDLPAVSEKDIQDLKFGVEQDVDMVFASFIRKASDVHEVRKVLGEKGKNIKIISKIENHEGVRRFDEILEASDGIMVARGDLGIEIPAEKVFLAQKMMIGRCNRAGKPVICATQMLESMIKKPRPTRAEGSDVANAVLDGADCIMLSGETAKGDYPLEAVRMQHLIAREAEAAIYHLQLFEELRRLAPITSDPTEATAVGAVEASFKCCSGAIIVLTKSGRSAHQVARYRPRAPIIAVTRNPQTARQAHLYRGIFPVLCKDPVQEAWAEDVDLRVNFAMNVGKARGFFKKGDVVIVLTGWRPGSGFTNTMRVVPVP
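ATP formation by purified human PK-M2, quantified via coupled luciferase luminescence after 1 h at room temperature with 0.1 mM ADP and 0.5 mM PEP final.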
IL2 activator – activators of IL-2. IL-2 activation reporter assay, cell-based qHTS; stimulated with anti-CD3/CD4/CD28 beads; in transgenic mouse T cells. activation, % (series mostly up to about 46 µM). 360,000 tested, 0.065% active. AID 652025; in the data active = activation above about 50%; inconclusive = mostly about 30% to 49%
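First, unstimulated transgenic mouse T cells were exposed to compound for 60 min. Next, anti-CD3/anti-CD4-coated beads with anti-CD28 were added. Finally, after 18 h at 37 degrees C, EGFP and DsRed were imaged.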
Apoferritin bind – candidate novel general anesthetic via apoferritin binding; P02791; AID 485281; 350,000 tested, 0.074% active; Potency, µM (series often up to 77.5 µM), usual class: inhibitors; apoferritin/1-aminoanthracene competitive binding, fluorescence; note: nearly all actives have a fitted effect of over 20% in size
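In PBS, apoferritin at 10 uM is loaded with 1-AMA from a 50% saturated solution. After 10 min of compound exposure at ambient temperature, reduced 535 nm fluorescence indicates probe displacement.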
a7 integrin act – integrin-mediated muscular dystrophy alleviation activation | alpha7betagal myoblasts, beta-gal FDG fluorescence, 48 h | AID 624291 | 350,000 tested, 0.064% active | Potency, µM (titrated, usually from 38.3 µM), usual class: activators; note: nearly all actives have a fitted effect of over 60% in size
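alpha7betagal+/- myoblasts (passage 13, 250/well) treated 48 h at 37C with compounds at 1:260 dilution of DMSO stock. Lysed, then beta-galactosidase activity read as FDG fluorescence (ex 480/em 540) after 30 min, with pre-read for autofluorescence.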
Of the large screens only hits and unclear results are named; the others gave an inactive call. Sampled rows, rich in hits. Any-hit rate of the full collection: about 1.3%. Unless noted, calls come from the whole dose curve; as a rule, active = well fitted curve in the direction sought with a large enough effect; inconclusive = small, poorly fitted or top-dose-only effect, or another doubt; inactive = no such curve, though single readings can be large; an effect the other way counts as inactive or inconclusive.

C/C(=N\Nc1ncc(Cl)cc1Cl)c1ccc2c(c1)OCO2	BRCA1 expr up 5.6µM
COc1ccc(C(=O)Nc2ccc3ccccc3c2)cc1OC	BRCA1 expr up 5.62µM
COc1cc(-c2nn3c(-c4cc(-c5ccccc5)n[nH]4)nnc3s2)cc(OC)c1OC	none (no result: PKM2 activator, IL2 activator, Apoferritin bind, a7 integrin act)
Cc1c(C(=O)NC2CC2)oc2ccccc12	a7 integrin act inconclusive (no result: PKM2 activator, Apoferritin bind)
C/C(=N\NC(=O)c1ccc2c(c1)OCO2)c1ccc2c(c1)OCO2	BRCA1 expr up 7.9µM
O=C(O)c1ccc(N/N=C2/CCCc3ccccc32)cc1	BRCA1 expr up 7.1µM
O=C(NCCc1ccccc1)c1ccc(-c2cccnc2)c2ccoc12	BRCA1 expr up 7.08µM (no result: PKM2 activator, Apoferritin bind, a7 integrin act)
COc1ccccc1CCNC(=O)c1ccc(Br)s1	BRCA1 expr up 8.9µM
COc1ccc(/C(C#N)=C/c2ccccn2)cc1	BRCA1 expr up 2.8µM
CC(Cc1cccs1)NC(=O)c1cccs1 (stereo not given)	BRCA1 expr up inconclusive
O=C(NCc1cccn1Cc1ccccc1)Nc1ccc(Br)cc1F	none (no result: BRCA1 expr up, PKM2 activator, IL2 activator, a7 integrin act)
Cn1c(/C(C#N)=C/c2ccc(O)cc2)nc2ccccc21	BRCA1 expr up 11µM
C=CCN=Cc1c(C)[nH]n(-c2ccccc2)c1=O	BRCA1 expr up 13µM
CC(=NNC(=O)c1cccs1)c1ccc2c(c1)OCCO2	BRCA1 expr up inconclusive (no result: PKM2 activator, Apoferritin bind)
C[C@H](O/N=C1/[C@H]2O[C@@H]2[C@@H](O)[C@H]2[C@H]1CCn1c(=O)n(-c3ccccc3)c(=O)n12)c1cn([C@H](CO)Cc2ccccc2)nn1	none (no result: BRCA1 expr up, PKM2 activator, IL2 activator, a7 integrin act)
COc1cc(/C=N/N2CCOCC2)ccc1OCc1ccccc1	BRCA1 expr up 7.9µM
Cc1c(C=O)c2cc(OCc3ccccc3)ccc2n1C	BRCA1 expr up 10µM
COc1ccc(C(=O)Nn2cnc3ccccc3c2=O)c(OC)c1	BRCA1 expr up 8.9µM
O=c1cc(-c2ccccc2)oc2cc(O)ccc12	BRCA1 expr up 10µM (no result: PKM2 activator)
Cc1c(/C=C/C(=O)c2ccc(C(C)C)cc2)cnn1C	BRCA1 expr up 11µM
Cc1cccc(OCCNc2ccc(C(F)(F)F)cc2[N+](=O)[O-])c1	BRCA1 expr up 3.16µM
CC1=CCC(COC(=O)Nc2ccccc2)CC1 (stereo not given)	BRCA1 expr up 3.55µM, Apoferritin bind inconclusive
CCOC(=O)c1cc2c(=O)c3cc(C)ccc3oc2nc1C	BRCA1 expr up 11µM (no result: PKM2 activator)
COc1cc2nc(C#N)nc(N)c2cc1OC	none (no result: PKM2 activator, IL2 activator, Apoferritin bind, a7 integrin act)
C/C(=N\NC(=O)c1cc(C)oc1C)c1ccc2ccccc2c1	a7 integrin act 8.91µM
Cc1ccc(Cl)cc1NC(=O)c1sc2nc(-c3ccccc3)cn2c1C	none (no result: PKM2 activator, IL2 activator, a7 integrin act)
Cc1cc(C)n2nc(-c3cccc(Br)c3)cc2n1	Apoferritin bind inconclusive
O=C1CN(CCN2CC(=O)NC(=O)C2)CC(=O)N1	none (no result: PKM2 activator, IL2 activator, Apoferritin bind, a7 integrin act)
COc1ccc(OC)c(NC(=O)/C=C/c2ccccc2[N+](=O)[O-])c1	none
Cn1c(CCNC(=O)c2ccco2)nc2cc(NC(=O)c3ccccc3Cl)ccc21	BRCA1 expr up 8.91µM, a7 integrin act inconclusive
Cc1ccccc1C(=O)Nc1nc2c(s1)CC(C(C)(C)C)CC2 (stereo not given)	none (no result: BRCA1 expr up, PKM2 activator, IL2 activator, a7 integrin act)
CCc1ccc(/C=C\C(=O)N2CCCC2)cc1	BRCA1 expr up inconclusive (no result: PKM2 activator, Apoferritin bind)
CCCn1c(-c2ccc(F)cc2)nc2c(NCCCN(C)C)nc(C)nc21	none (no result: BRCA1 expr up, IL2 activator, a7 integrin act)
Cc1ccc(NC(=O)c2sc3nc(CCl)[nH]c(=O)c3c2C)c(C)c1	BRCA1 expr up 11µM
Cc1ccc(NC(=O)c2ccccn2)c(Br)c1	BRCA1 expr up 3.5µM
CC(=O)N1N=C(c2ccc(C)o2)CC1c1ccc(Br)cc1 (stereo not given)	BRCA1 expr up 10µM
CSc1nsc(NC(=O)OCc2ccc(Cl)cc2)n1	none
CCOc1ccc2c(c1)S/C(=C\c1cccs1)C(=O)N2	BRCA1 expr up inconclusive, IL2 activator 60
CC1CCN(C(=O)c2ccc(-c3ccccc3Cl)o2)CC1	BRCA1 expr up inconclusive (no result: PKM2 activator, Apoferritin bind)
NS(=O)(=O)c1ccc(N/C=C/C(=O)c2ccc(Br)cc2)cc1	BRCA1 expr up inconclusive
CCOc1ccc2ccccc2c1C1NC(=O)N(C)C(C)=C1C(=O)OCCOC (stereo not given)	a7 integrin act 6.3µM
O=C(NCc1ccco1)c1ccc2c(c1)N(Cc1ccc(F)cc1)C(=O)c1ccccc1S2=O (stereo not given)	none (no result: PKM2 activator, IL2 activator, a7 integrin act)
COc1ccc(C2=Nn3c(nnc3-c3cc(OC)ccc3OC)SC2)cc1	none (no result: BRCA1 expr up, PKM2 activator, IL2 activator, a7 integrin act)
